# sEH inhibitor – soluble epoxide hydrolase inhibitors, primary screen, biochemical, human sEH; Bifunctional epoxide hydrolase 2 (Homo sapiens), P34913; recombinant human sEH enzymatic activity assay; inhibition, % at 2 µM; 0.34% of 91,000 active; AID 707, 2007; in the data active means inhibition above about 80%
# PostGolgi yeast – phenotypic screen on post-Golgi transport, primary screen; post-Golgi transport phenotypic cell assay; 0.9% of 98,000 active; AID 739, 2007; inhibition, % at 10 µM;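 further: yeast cells grown in 1536-well plates; yeast grown about 18 h at 30C before absorbance read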
# PostGolgi ctrl – growth inhibition of yeast control strain, primary screen, counter-screen for post-Golgi transport modulator project; efflux-deficient yeast background strain, growth absorbance A615, 16 h; AID 738, 2007; 5% of 98,000 active; inhibition, % at 10 µM
# sEH act – soluble epoxide hydrolase activators, primary screen, biochemical, human sEH; Bifunctional epoxide hydrolase 2 (Homo sapiens), P34913; purified human sEH enzymatic activity, activator screen; activation, % at 2 µM; 0.04% of 91,000 active; AID 717, 2007; in the data active means activation above about 37%
# Cav3 T inh – Cav3.2 calcium influx blockers – cell-based, Fluo-4 calcium fluorescence, FDSS, MLSMR library, primary screen. B-score at 10 µM. Voltage-dependent T-type calcium channel subunit alpha-1H (Homo sapiens), O95180. AID 449739, 2010. 4% of 100,000 active. Cav3.2-expressing cells; stronger effect = lower value;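 active means single-dose well whose peak fluorescence ratio is a statistical outlier from its plate by either plate-standardised score or position-corrected B-score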
# An asterisk follows results filed as active; . = no result shown. A selection: hits, their analogues and other compounds. The true share with any hit is near 7.8%. Unless noted, no stated cut-off is given here; in the data, active means inhibition above about 30%; inactive means the rest.
SMILES,sEH inhibitor,PostGolgi yeast,PostGolgi ctrl,sEH act,Cav3 T inh
c1ccc(N2CCN(Cc3nnnn3C3CCCCC3)CC2)cc1,-13.9,-1.2,0.5,10.4,0.492
COc1ccc(Cl)cc1C(=O)NC(=S)Nc1cc(-c2nc3ccccc3[nH]2)ccc1C,15.2,-2.6,35.2*,-17.3,-4.79*
COc1ccc(-c2n[nH]c(C)c2-c2ccc(Cl)cc2)c(O)c1,7.9,13.2,76.8*,-4.5,-1.37
Cc1ccc(C(C(=O)NCc2ccccc2)N(C(=O)c2csnn2)c2cccc3ccccc23)o1 (stereo not given),5.9,6.1,11.8,-7.7,-7*
O=C(CSc1ccc(Cl)cc1)N1CCN(c2ccc([N+](=O)[O-])cc2Cl)CC1,9.5,81.8*,77.7*,-8.0,-3.71
CSc1oc(-c2ccco2)nc1S(=O)(=O)c1ccccc1,3.8,7.2,-1.4,-4.5,1.11
CO/N=C/NC(=O)NOCc1c(Cl)cccc1Cl,-7.2,0.5,31.5*,8.2,-0.398
COc1ccc(C2CC(=O)C=C(NCCC(C)C)C2)cc1 (stereo not given),3.5,.,.,2.2,0.0722
COc1ccc(NC2=CC(=O)CC(c3ccc(C)cc3)C2)c(OC)c1 (stereo not given),3.6,.,.,-4.6,-1.66
Cc1ccc(S(=O)(=O)NCCNc2ccc([N+](=O)[O-])cc2C(F)(F)F)cc1,-8.8,-1.3,39.6*,8.9,-4.55
O=C(N/N=C\c1ccc(COc2ccc([N+](=O)[O-])cc2)o1)c1ccc(Cl)cc1,5.7,10.8,16.4,-4.5,0.038
C=CCc1ccc(OCCCCN2CC(C)OC(C)C2)c(OC)c1 (stereo not given),-6.3,96.6*,43.3*,4.3,-0.617
Cc1sc(NC(=O)c2ccco2)c(C(c2ccncc2)N2CCOCC2)c1C (stereo not given),9.0,-3.5,33.3*,-9.4,0.94
Cc1cc(NC(=O)CCCC(=O)N(CC(=O)NCCc2ccccc2)Cc2ccc(F)cc2)no1,-10.5,0.3,5.8,9.0,0.00598
COc1ccc(-c2noc(CN(C(=O)c3cccs3)C(C)C)n2)cc1,2.5,-20.0,5.8,0.3,-0.96
COc1cccc(OCCCCN2CCCCC2)c1,-0.8,7.0,9.1,0.0,1.39
CCCc1cc(=O)n2[nH]c(-c3ccc(OC)cc3)nc2n1,0.7,-3.5,9.7,-3.3,-0.357
O=C(NC1CCCCC1)c1nc2c(nnn2Cc2ccccc2Cl)c(=O)[nH]1,2.6,-2.2,18.6,-4.6,-5.3*
CC(=O)n1cc([C@H]2C=C(C(N)=O)O[C@@H](OCc3ccc(CO)cc3)C2)c2ccccc21,.,.,.,.,0.324
C#CCOCCOCCOCCNc1nc(N2CCN(C(=O)[C@H](CCC(=O)O)n3cc(C(N)CC(C)C)nn3)CC2)nc(N2CCN(C(=O)[C@H](CCC(=O)O)n3cc(C(N)[C@H](C)CC)nn3)CC2)n1 (stereo not given in full),.,.,.,.,-0.139
COc1cccc(CNCCc2c[nH]c3ccccc23)c1OCc1ccc(F)cc1,-2.0,93.0*,80.8*,5.2,-1.15
O=S(=O)(c1ccc(Cl)c(Cl)c1)c1snnc1-c1ccccc1,4.5,24.6,52.2*,-1.5,-1.5
O=c1[nH]c(CN(CCO)CCO)nc2c1C1(CCCCC1)Cc1ccccc1-2,.,-0.8,1.8,.,-10.6*
CCCCN(CC)CCCNC(=O)c1cc2cc3ccc(OC)cc3nc2o1,-0.2,7.3,45.6*,-0.1,0.614
Cc1ccc2cc(CN(Cc3nnnn3C3CCCCC3)CC3CCCO3)c(=O)[nH]c2c1 (stereo not given),1.1,3.3,16.2,-3.4,-2.64*
SMILES,sEH inhibitor,PostGolgi yeast,PostGolgi ctrl,sEH act,Cav3 T inh
CC(C)Sc1oc(-c2ccco2)nc1S(=O)(=O)c1ccccc1,7.7,-6.1,40.6*,-7.4,-3.36
COCC(C)OC(=O)c1c(N)n(CC(C)C)c2nc3ccccc3nc12 (stereo not given),0.3,-5.6,14.8,-3.7,0.0275
O=C1N(CC(=O)N2CCc3ccccc32)CCN1Cc1ccccc1Cl,2.3,3.4,-0.5,-2.6,-3.53*
CCC(C)NC(=O)C(CCSC)NC(=O)c1ccccc1 (stereo not given),15.0,-2.0,4.8,-13.8,-0.124
Cc1ccc(NC(=O)CSc2nnc(Cc3cccn3C)n2-c2ccc(F)cc2)cc1,34.3,-3.5,12.6,-34.4,-3.86*
COc1ccc(C2CC(c3ccc(Cl)cc3)Nc3nc(NC(=O)c4ccco4)nn32)cc1 (stereo not given),6.9,.,.,-7.6,-3.9*
CCn1c(SCC(=O)N2CCN(c3ccc(F)cc3)CC2)nnc1-c1ccncc1,-6.0,-3.6,18.7,3.0,0.272
COC(C[C@@H](O)C[C@@H](O)COCc1ccccc1)OC,.,.,.,.,-0.000763
Cc1csc2nc(CNC(=O)C3CC=CCC3C(=O)O)cn12 (stereo not given),-6.4,-5.3,3.0,7.1,0.0978
COc1cc(/C=C2/SC(=O)N(Cc3ccccc3Cl)C2=O)ccc1OCc1ccncc1,-12.9,14.8,10.8,11.0,0.834
Cc1nn(C(C)C(=O)NNC(=S)Nc2ccc(Cl)cc2)c(C)c1[N+](=O)[O-] (stereo not given),2.9,-1.9,-2.8,-1.1,-2.22
CCOCCCNc1nc2c(c(=O)[nH]c(=O)n2C)n1CCCc1ccccc1,3.1,8.3,29.5,0.1,2.28
O=C(CN1C(=O)NC2(CCCCCC2)C1=O)N1CCC(Cc2ccccc2)CC1,-11.2,.,.,9.0,4.28*
CCOC(=O)c1sc(NC(=O)CCN2C(=O)c3cccc([N+](=O)[O-])c3C2=O)c(C(=O)OCC)c1C,0.7,10.2,8.2,-1.8,-1.44
O=C1CC(C2CCCO2)C(=O)N1c1cccc(Cl)c1 (stereo not given),3.3,-10.3,10.4,-2.7,-0.0615
Cc1cc(N2CCCC2)nc(SCC(=O)c2ccccc2)n1,1.1,.,.,1.6,-0.134
CN(C)c1ccc(C2C=C(c3ccc(Cl)cc3OC(F)F)Nc3ncnn32)cc1 (stereo not given),.,3.1,31.3*,.,-5.93*
CCOc1ccccc1NC(=O)C1CC(=O)n2ncnc2N1 (stereo not given),-2.3,-3.2,0.8,4.4,-0.919
O=C(c1ccc(F)cc1)c1ccc(N2CCCC2)cc1,-2.6,6.3,42.0*,2.8,0.634
c1ccc(-c2n[nH]nc2-c2ccccc2)cc1,2.4,23.1,30.0*,-3.2,0.34
CCCCc1nc(NCCNC(=O)c2ccco2)c(C#N)c2c1CSC(C)(C)C2,6.0,17.7,100.4*,-4.7,-5.84*
Cc1ccc(Cn2nc(C)c(NC(=O)c3cc(-c4ccco4)on3)c2C)cc1,-15.0,-6.8,5.8,15.2,.
COc1ccc(CNc2nc3ccccc3n2Cc2ccccc2)cc1OC,1.8,1.4,6.9,-2.2,-5.42*
CC(=O)C1=C(C)OC(N)=C(C#N)C1c1cc2cc(C)c(C)cc2nc1Cl (stereo not given),-6.3,-2.4,7.3,8.8,.
COc1ccc2cc3cc(C(=O)NCc4cccs4)oc3nc2c1,3.8,0.5,-0.8,-1.9,1.65
CCC(C)(C)n1nnnc1C(c1cc2cc(OC)ccc2[nH]c1=O)N1CCc2ccccc21 (stereo not given),9.2,-9.9,6.8,-7.8,-1.4

# Screens deposited in PubChem BioAssay by several laboratories.
